Compound activity (PubChem)
MEKK2 mut-MEK5: MEK5 binding signal on mutant MEKK2 PB1, primary screen, biochemical, multiplex bead flow cytometry, Alexa488-MEK5 | Alexa488-MEK5 binding to MEKK2 mutant | percent response, % at 10 µM | hit rate 0.35% among 290,000 | AID 1530, 2009; in the data active means percent response above about 24%, passing the limit was not always enough
CHT allo act: CHT positive allosteric modulators, primary screen, cell-based, membrane potential dye, choline EC20; High affinity choline transporter 1 (Homo sapiens), Q9GZV3; CHT-expressing cells; active compounds read high; LV-AA mutant CHT in HEK293 cells; B-score at 10 µM; hit rate 0.49% among 310,000; AID 488977, 2010;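 active means initial fluorescence not abnormally high and integrated response B-score, plate-corrected, over 3 SD above library mean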
MEKK2 WT-MEK5: modulators of MEK5 binding to wildtype MEKK2, primary screen, biochemical, multiplex bead flow cytometry, Alexa488-MEK5. Mitogen-activated protein kinase kinase kinase 2 (Homo sapiens), Q9Y2U5. Alexa488-MEK5 binding to MEKK2 WT; actives lie on both sides. binding response (% of control), % at 10 µM. hit rate 1.1% among 290,000; in the data active means binding response below about 67% or above about 130%
CHT inh: inhibitors of human choline transporter CHT; CHT-expressing cells, membrane potential dye, choline response; active compounds read low; B-score at 10 µM; hit rate 0.86% among 310,000; High affinity choline transporter 1 (Homo sapiens), Q9GZV3; AID 488975, 2010;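 active means B-score over 3 SD under the library average, and starting fluorescence ratio not unusually high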;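 further: choline stimulus applied at its EC90 after an EC20 pre-addition; B-score computed on integrated fluorescence ratio after choline addition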
SUMO Mot1 rescue: yeast Mot1-301 growth rescue at high temperature, primary screen, SUMOylation pathway inhibitor project, S. cerevisiae, ATP luminescence, 38.5C; S. cerevisiae Mot1-301 growth rescue; percent above DMSO median, 100 means doubled; hit rate 1% among 320,000; AID 2716, 2010; growth rescue, % at 18.8 µM;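 active means every valid replicate shows activation above 250% relative to neutral control wells; inactive means the rest, any valid replicate at or below 250%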;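 further: OY570 slx delta 5 strain wells were the positive control but not used for scaling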
MEKK3 PB1 HTS: modulators of MEKK3-MEK5 PB1 binding, primary screen, biochemical, wildtype MEKK3, multiplex bead flow cytometry, Alexa488-MEK5. Mitogen-activated protein kinase kinase kinase 3 (Homo sapiens), Q99759. bead-based flow cytometry, Alexa488-MEK5 binding to MEKK3; actives lie on both sides; 0 = blocked by unlabeled MEK5, 100 = vehicle. binding response (% of control), % at 10 µM. hit rate 1.4% among 290,000;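 active means binding response more than 3 SD above or below the average of its plate-row segment, actives on both sides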;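 further: Alexa488 bead fluorescence after subtracting the streptavidin-only scavenger bead signal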
Target sequence (Q99759 whole entry, looked up): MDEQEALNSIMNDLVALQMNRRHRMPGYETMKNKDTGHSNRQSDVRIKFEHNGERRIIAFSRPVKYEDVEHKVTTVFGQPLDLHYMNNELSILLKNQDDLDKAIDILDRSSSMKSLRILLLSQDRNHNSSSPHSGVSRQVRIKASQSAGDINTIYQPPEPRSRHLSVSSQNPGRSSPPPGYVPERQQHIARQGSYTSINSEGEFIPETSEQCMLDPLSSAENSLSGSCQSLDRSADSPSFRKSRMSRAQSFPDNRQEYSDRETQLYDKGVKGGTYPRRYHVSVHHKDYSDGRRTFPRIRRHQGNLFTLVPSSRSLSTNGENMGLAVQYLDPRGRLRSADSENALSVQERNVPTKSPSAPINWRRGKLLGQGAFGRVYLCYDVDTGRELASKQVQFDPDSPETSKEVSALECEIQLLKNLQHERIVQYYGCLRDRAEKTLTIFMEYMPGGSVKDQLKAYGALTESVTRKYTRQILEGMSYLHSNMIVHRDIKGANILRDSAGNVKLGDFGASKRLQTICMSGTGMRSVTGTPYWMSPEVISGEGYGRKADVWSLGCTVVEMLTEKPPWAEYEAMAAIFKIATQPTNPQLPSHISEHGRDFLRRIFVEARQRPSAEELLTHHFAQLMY
MEKK2wt confirm: modulators of MEK5 binding to wildtype MEKK2, confirmation, biochemical, single concentration, multiplex bead flow cytometry. binding response (% of control), % at 10 µM. Alexa488-MEK5 binding to MEKK2 WT; actives lie on both sides. shares compounds with MEKK3 PB1 HTS. hit rate 2.4% among 5,900; in the data active means binding response below about 16% or above about 210%; inactive means in between
MEKK2mut-MEK5: mutant MEKK2 PB1-MEK5 binding signal retest – biochemical, single concentration, multiplex bead flow cytometry, confirmation | shares compounds with MEKK3 PB1 HTS | Alexa488-MEK5 binding to MEKK2 mutant | percent response, % at 10 µM | hit rate 2% among 5,900; in the data active means percent response mostly above about 71%, no sharp cut-off; inactive means mostly below about 38%;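 further: higher means compound restores mutant binding toward wildtype level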
MEKK3 confirm: MEKK3 wild-type PB1 binding to MEK5, inhibitors, confirmation, biochemical, bead multiplex flow cytometry, single concentration, wildtype; shares compounds with MEKK3 PB1 HTS; Alexa488-MEK5 binding to MEKK3; active compounds read low; binding response (% of control), % at 10 µM; hit rate 1.8% among 5,900;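 active means binding response below 72% of control, or above a set upper limit, though filed actives all read lower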;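 further: 100% = DMSO only wells and 0% = binding blocked by excess unlabeled MEK5; lower values mean stronger disruption of MEK5 binding to MEKK3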
Numbers without * were called inactive; i = inactive; nt = no result shown; [ ] = dose if it differs, or a comment. Hits are enriched below; roughly 4.1% of the tested compounds scored in any of these assays.

SMILES	MEKK2 mut-MEK5	CHT allo act	MEKK2 WT-MEK5	CHT inh	SUMO Mot1 rescue	MEKK3 PB1 HTS	MEKK2wt confirm	MEKK2mut-MEK5	MEKK3 confirm
Nc1ccc2nc(-c3ccc(-c4nc5ccc(N)cc5[nH]4)cc3)[nH]c2c1	-26	i	65*[inhibitor]	i	122	53*[inhibitor]	81	-17	71*
COc1ccc(CC(=O)Nc2cc(Cl)ccc2N2CCCC2)cc1	3	i	101	i	-16	103	nt	nt	nt
O=C(NCCOc1ccccc1)C1CCC(=O)N(CCN2CCOCC2)C1 (centres undefined)	10	i	100	i	0	102	nt	nt	nt
CC(CCc1ccccc1)NC(=O)N1CCOCC1 (centres undefined)	-2	i	96	i	-20	99	nt	nt	nt
O=[N+]([O-])c1cc2c(cc1Br)CCN2	-3	i	98	i	-3	103	nt	nt	nt
CC(=O)c1cccc(N/C=C\C(=O)c2ccc(C)cc2)c1	0	i	105	i	-10	135*	105	8	108
O=C(O)CCC(=O)c1ccc(-c2ccccc2)cc1	2	i	32*[inhibitor]	i	483	67*[inhibitor]	102	-7	99
Cc1[nH]nc(SCC(=O)Nc2ccc(C#N)cc2)c1[N+](=O)[O-]	1	i	107	i	330	133*	101	4	103
COc1ccc(-c2cn(CCO)c(CCN)n2)cc1	nt	i	nt	i	7	nt	nt	nt	nt
C#CCOCCOCCOCCNc1nc(N2CCN(C(=O)[C@H](Cc3cc4ccccc4[nH]3)n3cc([C@@H](N)C(C)CC)nn3)CC2)nc(N2CCN(C(=O)[C@H](CCCCN)n3cc([C@@H](N)CO)nn3)CC2)n1 (some centres undefined)	57*	i	202*	i	-18	107	204	52	108
CC(C)[C@@H](C(=O)N1CCNCC1)n1cc(CCO)nn1	3	i	104	i	-2	99	nt	nt	nt
Cc1cc(-c2nn(-c3ccccc3F)cc2CN2CCC(O)CC2)c(C)s1	2	i	108	i	224	99	nt	nt	nt
CCN1CCN(C(=S)Nc2ccc(Cl)c(Cl)c2)CC1	-3	i	62*[inhibitor]	i	4	64*[inhibitor]	111	10	104
CCN(CC)CCCNC(=O)c1cc2c(Cl)nc3ccccc3c2s1	54*	i	152*	i	-10	105	130	15	108
CC(C)CNC(=O)NC(=O)COC(=O)c1cccc(NS(=O)(=O)c2ccc(F)c(F)c2)c1	1	i	109	i	0	134*	104	7	101
COc1ccc(-c2nc(-c3ccccc3)nc(N3CCN(C)CC3)c2C#N)cc1	6	i	152*	i	4	105	154	28	107
O=C(O)Cn1c2c(c3ccccc31)CSc1ccc(Cl)cc1-2	1	i	105	i	4	102	nt	nt	nt
Cc1cc(C(=O)COC(=O)Cc2n[nH]c(=O)c3ccccc23)c(C)n1-c1ccc2c(c1)OCO2	2	i	105	i	1	139*	110	6	104
Cc1cc(C)n2nc(-c3ccsc3-n3c(C)ccc3C)cc2n1	1	i	9.0*[inhibitor]	i	2	94	96	3	103
COc1ccc(Cl)cc1NC(=O)CSc1nnc(C2CC2)n1C	-4	i	102	i	-8	102	nt	nt	nt
O=C(NC(Nc1ccc(F)cc1)(C(F)(F)F)C(F)(F)F)c1cccnc1	-1	i	93	i	6	53*[inhibitor]	106	6	104
COc1cccc(-c2nn(C)c3sc(C(=O)NCCCN(C)Cc4ccccc4)cc23)c1	22	i	147*	i	-4	106	146	46	105
CC1(C)CC(=O)/C(=C(/O)Cc2ccccc2)C(=NCCc2ccccc2)C1	-1	i	98	i	2	128*	104	-1	108
N#CCCNC(=O)Cn1c(COc2ccc(Cl)cc2)nc2ccccc21	1	i	108	i	-34	143*	96	0	97
CCCCC(=O)OCC(=O)c1cc(C)n(-c2c(C)n(C)n(-c3ccccc3)c2=O)c1C	-3	i	83	i	2	65*[inhibitor]	90	-10	89
SMILES	MEKK2 mut-MEK5	CHT allo act	MEKK2 WT-MEK5	CHT inh	SUMO Mot1 rescue	MEKK3 PB1 HTS	MEKK2wt confirm	MEKK2mut-MEK5	MEKK3 confirm
Cc1nc(N2CCC(C)CC2)c2c(C)c(C(=O)O)sc2n1	3	i	105	i	-15	105	nt	nt	nt
O=C(NN1C(=O)c2ccc(-c3ccc4c(c3)C(=O)N(NC(=O)c3cccnc3)C4=O)cc2C1=O)c1cccnc1	1	i	114	i	11	135*	100	2	99
COc1cc(CC(=O)OCC(=O)Nc2cc([N+](=O)[O-])ccc2Cl)cc(OC)c1OC	9	i	58*[inhibitor]	i	4	97	90	-6	97
COc1cccc(S(=O)(=O)Nc2cccc(C(=O)N3CCCC3)c2)c1	0	i	102	i	0	102	nt	nt	nt
N#Cc1ccc(COC(=O)c2cnc3ccccc3n2)cc1	-10	i	94	i	-2	96	nt	nt	nt
Cc1cccc2sc(N(CCCN(C)C)C(=O)COc3ccc(Cl)cc3)nc12	53*	i	191*	i	1	105	168	28	106
Cc1cccc(NC(=O)CC2CCC2)c1	-26	i	-1.0*[inhibitor]	i	19	2.0*[inhibitor]	106	4	102
COc1ccc(N(C(=O)c2ccccc2OC(C)=O)C(C)C2CC2)cc1 (centres undefined)	15	i	125	i	-20	119	nt	nt	nt
Cc1ccsc1/C=N/N1CCN(C2c3ccccc3-c3ccccc32)CC1	-8	i	91	i	5	82*[inhibitor]	104	-3	102
CCOc1ccc(S(=O)(=O)N(CC)CC(=O)NCc2cccnc2)cc1	-4	i	100	i	-6	98	nt	nt	nt
CCN(CC)S(=O)(=O)c1ccc(/C=C/C(=O)OCC(=O)Nc2ccc(S(N)(=O)=O)cc2)cc1	-6	i	85	i	-5	77	nt	nt	nt
